# TIM10 inh: TIM10 yeast growth inhibition. S. cerevisiae TIM10 strain growth, BacTiter-Glo luminescence, 24 h. inhibition, % at 10 µM. hit rate 1.4% among 330,000. AID 463195;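 active = inhibition of 40% or more at the single tested concentration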;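 also: wild-type TIM10 isogenic control strain grown at permissive 25 °C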
# NALP1 yeast inh: inhibitors of NALP1 inflammasome in yeast; inhibition, % at 10 µM; AID 2071; hit rate 0.61% among 280,000; S. cerevisiae NALP1/ASC/caspase-1 growth, X-gal OD620, 72 h; in the data active = inhibition mostly above about 24%, no sharp cut-off; inactive = mostly below about 32%
# tim10-1 inh: growth inhibitors of tim10-1 mutant yeast; S. cerevisiae tim10-1 ts strain growth, BacTiter-Glo, 24 h; inhibition, % at 20 µM; hit rate 2.2% among 330,000;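 active = inhibition of at least 40%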;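 also: mutant grown at 25 °C; 0% = DMSO wells with yeast and 100% = wells holding no yeast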
# PfHsp90 set2: growth inhibition of yeast expressing Plasmodium Hsp90; S. cerevisiae expressing PfHsp90, BacTiter-Glo ATP, 48 h; yeast lacking PDR1 and PDR3 efflux regulators; inhibition, % at 9.4 µM; hit rate 0.32% among 310,000;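 active = every replicate shows inhibition above about 80%, whatever the replicate mean, limit read from the data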;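 also: 0% = DMSO neutral controls and 100% = 20 µM radicicol positive controls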
# tim23-1 inh: inhibits growth of tim23-1 mutant yeast | S. cerevisiae tim23-1 growth, BacTiter-Glo luminescence, 24 h | inhibition, % at 20 µM | hit rate 1.3% among 330,000 | AID 463212;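 active = growth inhibition of the mutant yeast at or above 50%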;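 also: temperature-sensitive mutant grown at 25 °C; plate controls were DMSO-treated mutant yeast for no effect and medium wells lacking yeast for full effect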
# SKKanGAS inh: SKKanGAS growth inhibition; inhibition, % at 7.5 µM; hit rate 1.3% among 300,000; S. pyogenes SKKanGAS, kanamycin growth, BacTiter-Glo, 6 h;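 active = mean replicate score, as percent of positive control median, at least 50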;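 also: strain carries kanamycin resistance gene driven by streptokinase promoter and grows in 40 µg/ml kanamycin; loss of luminescence reflects streptokinase promoter inhibition or plain growth inhibition; 0% = median of DMSO wells and 100% = positive control at its reference dose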
# tim10-1 conf: tim10-1 yeast growth inhibition, confirmed; shares compounds with tim10-1 inh; S. cerevisiae tim10-1 ts strain growth, BacTiter-Glo, 24 h; inhibition, % at 20 µM; hit rate 56% among 7,400;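 active = inhibition of yeast growth at or above a set limit in either of two repeat tests at 20 µM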;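 also: tim10-1 mutant grown at permissive 25 °C to find synthetic lethal compounds; 0% = DMSO yeast wells and 100% = medium wells without yeast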
# TIM10 conf: confirmation of TIM10 yeast growth inhibitors; S. cerevisiae tim10 strain growth, BacTiter-Glo luminescence, 24 h; hit rate 63% among 4,600; shares compounds with TIM10 inh; inhibition, % at 10 µM;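 active = inhibition of yeast growth at or above a set limit in either of two replicates at 10 µM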;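 also: this counterscreen used the strain with wild-type TIM10; 0% = yeast with DMSO and 100% = medium wells lacking yeast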
# tim23-1 confirm: tim23-1 yeast growth inhibition, confirmed; shares compounds with tim23-1 inh; S. cerevisiae tim23-1 growth, BacTiter-Glo luminescence, 24 h; inhibition, % at 20 µM; hit rate 83% among 4,400; AID 463218;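 active = inhibition above about 39% in either of two replicate wells at 20 µM, limit read from the data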;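 also: temperature-sensitive tim23-1 mutant grown at 25 °C; 0% = DMSO wells with yeast and 100% = medium wells without yeast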
# * = called active by the depositor; x = not tested or not shown. A selection: hits, their analogues and other compounds. The true share with any hit is near 4.8%.
SMILES,TIM10 inh,NALP1 yeast inh,tim10-1 inh,PfHsp90 set2,tim23-1 inh,SKKanGAS inh,tim10-1 conf,tim23-1 confirm,others
O=C(Nc1ccccc1)c1nnsc1S(=O)c1ccc(Cl)cc1 (stereo not given),93.6*,-1.0,92.4*,106.3*,55.6*,73.0*,91.8*,97.5*,TIM10 conf=98.3*
CCOC(=O)CSC1=NC(=O)/C(=C/c2ccc(Br)cc2)S1,60.8*,3.4,48.5*,-71.0,60.7*,16.2,62.1*,69.7*,TIM10 conf=52.1*
O=C(OCn1ncc(Cl)c(Cl)c1=O)c1ccc(C(F)(F)F)cc1,42.2*,-0.3,75.2*,51.9,77.9*,4.5,74.0*,78.7*,TIM10 conf=41.4*
CCCCN(C(=S)NC(=O)c1ccccc1)c1c(N)n(Cc2ccccc2)c(=O)[nH]c1=O,1.3,5.5,22.6,4.1,15.0,4.4,x,x,
COc1ccc2c(C)cc(=O)oc2c1,x,x,x,-13.1,x,x,x,x,
CCOc1ccccc1NC(=O)C1CCCN(c2c(CC)c(C)nc3ncnn23)C1 (stereo not given),20.6,-3.5,5.7,5.6,9.8,-1.6,x,x,
NN(Cc1ccccc1)C(=S)Nc1ccc(Cl)c(Cl)c1,49.6*,8.8,41.2*,6.0,71.4*,28.8,66.2*,68.8*,TIM10 conf=51.1*
CCOc1ccc(C(=O)CCC(=O)N(CC)CC(=O)NCc2cccs2)cc1,4.8,x,9.0,10.5,12.1,4.6,x,x,
O=C(O)c1ccc2c(c1)C(=O)N(CCc1ccccc1)C2=O,0.8,2.5,-8.7,13.8,-4.9,-0.7,x,x,
Cc1cccc(Cn2cc(/C=C/[N+](=O)[O-])c3ccccc32)c1,66.8*,9.8,65.6*,x,67.2*,30.9,71.3*,73.8*,TIM10 conf=82.2*
COc1ccc(Cl)cc1-n1c(N)c(C(N)=O)sc1=S,-29.1,-0.5,-12.5,-15.0,-3.7,2.9,x,x,
Cc1nnnn1/C(=C\c1ccccc1)C(=O)OCC(=O)Nc1ccc(Cl)cc1F,96.4*,x,43.8*,-110.5,79.6*,-12.3,22.0,40.4*,TIM10 conf=74.9*
Cc1cc(N2CCCC2)nc(N2C3CCC2CC(O)(c2ccc(F)cc2)C3)n1 (stereo not given),11.6,14.2,0.1,x,3.0,-2.0,x,x,
c1csc(CNc2nc(-c3cccs3)nc3ccccc23)c1,41.9*,2.8,51.3*,-8.2,57.3*,5.6,43.7*,52.0*,TIM10 conf=9.7
COc1ccc(-c2cc3nc4n(c(=O)c3s2)CCC4)cc1,70.3*,-1.8,57.7*,26.0,58.3*,99.1*,53.7*,55.1*,TIM10 conf=75.8*
Cn1c(=NC(=O)c2ccco2)sc2ccccc21,-3.4,-3.5,-28.1,-4.4,20.7,9.0,x,x,
Cc1ccc(N2C(=O)C3CC(c4ccccc4)=C4C5C=CC(C6C(=O)N(c7ccc(C)cc7C)C(=O)C56)C4C3C2=O)c(C)c1 (stereo not given),12.3,16.7,15.3,1.4,21.3,5.0,x,x,
COc1ccccc1N=c1oc2cc(O)ccc2cc1C(=O)NCC1CCCO1 (stereo not given),24.1,5.5,14.4,x,15.3,3.8,x,x,
O=C1CCc2cc(S(=O)(=O)NC3CCCCC3)cc3c2N1CC3,2.8,x,1.4,33.3,-2.9,-1.6,x,x,
CCN(CC)CC(O)c1cccn1-c1ccc(CNC(=O)NC(C)C)cc1 (stereo not given),-2.6,18.4,-4.0,-2.2,7.4,-1.8,x,x,
CCN=c1sc(C(=O)NCCc2ccccc2)cc(=O)n1CC,42.9*,16.3*,51.0*,4.0,66.4*,4.8,47.5*,52.3*,TIM10 conf=10.6
Cc1ccc(Cn2c(=O)c3c(nc4n3CCCN4Cc3ccccc3)n(C)c2=O)cc1,17.5,26.8,13.0,7.9,26.4,32.2,x,x,
CCN(Cc1ccccc1)c1ccc(/C=N/N=C(N)N)cc1,-46.7,37.4,-52.8,7.4,43.6,0.5,x,x,
COc1c(Cl)cc(Cl)cc1/C=N/NC(=O)c1nnn(-c2nonc2N)c1CN1CCC(C)CC1,7.4,14.7,29.2,23.2,-0.3,24.6,x,x,
Cc1cc(C)c(/C=N/NC(=O)c2nnn(-c3nonc3N)c2CN2CCC(C)CC2)c(C)c1,-1.5,-7.4,15.1,10.5,38.7,27.6,x,x,
SMILES,TIM10 inh,NALP1 yeast inh,tim10-1 inh,PfHsp90 set2,tim23-1 inh,SKKanGAS inh,tim10-1 conf,tim23-1 confirm,others
Oc1ccc(CN2CCCCC2)c2cccnc12,14.0,1.3,2.3,-14.8,-7.2,-6.7,x,x,
O=c1/c(=C/c2ccco2)sc2nc(-c3ccccc3Br)nn12,63.7*,12.8,45.0*,3.0,57.1*,x,40.7*,45.2*,TIM10 conf=51.0*
NNc1nc(-c2ccccc2)nc(-c2ccccc2)c1Br,41.5*,x,46.3*,8.0,56.7*,16.1,33.3*,45.6*,TIM10 conf=-4.4
COC(=O)C1=C(C)N(CCCC(=O)O)C(=O)NC1c1ccc(OC)cc1 (stereo not given),11.8,x,5.1,0.9,13.6,1.5,x,x,
CCOC(=O)n1c(=O)n(Cc2cccc(C)c2)c2ccccc21,35.1,-17.5,51.0*,-38.7,58.8*,5.7,40.5*,53.2*,
O=c1c2cc(Cl)ccc2nc(-c2ccccc2Cl)n1O,-9.1,-55.8,11.7,0.5,-7.4,17.0,x,x,
COc1cccc(CNC(=O)COC(=O)c2nc(Cl)c(Cl)c(Cl)c2Cl)c1,37.3,x,55.6*,-8.9,60.3*,x,45.7*,57.0*,
Cc1cc(C)c(S(=O)(=O)Nc2cccnc2)c(C)c1,24.7,8.1,20.6,x,17.9,4.7,x,x,
O=C(/C=C/c1ccc(Cl)c(Cl)c1)n1cccn1,49.7*,17.3,60.6*,-15.3,58.9*,-5.0,40.8*,44.3*,TIM10 conf=-13.1
CC(C)(C)/C(O)=C/c1nc2cc(Cl)ccc2oc1=O,9.0,4.0,2.2,8.3,-8.6,4.8,x,x,
CN(C)c1ccc(-n2cccc2/C=C/[N+](=O)[O-])cc1,92.0*,-2.6,86.5*,107.3*,89.5*,-6.3,86.1*,78.2*,TIM10 conf=94.7*
COCCNC(=O)c1onc(CSc2ccccn2)c1C(=O)NCCOC,-0.7,x,-14.0,x,5.0,-0.6,x,x,
COc1ccc(Nc2nc3ccc(C)cc3n3cnnc23)cc1Cl,9.2,9.2,18.5,-18.5,29.4,25.3,x,x,
CCOc1ccc2nc(NC(=O)c3ccoc3C)sc2c1,67.7*,18.6,75.5*,78.6*,80.2*,91.0*,76.1*,84.8*,TIM10 conf=68.8*
Cc1noc(NS(=O)(=O)c2ccc(N)cc2)c1C,-4.4,18.8,-14.2,-5.5,-0.2,-0.6,x,x,
CCOC(=O)c1cnc2c(Cl)c(Cl)ccc2c1NCCN1CCOCC1,16.4,14.9,26.8,15.6,27.9,-2.9,x,x,
NS(=O)(=O)c1ccc(CCNC(=O)CN2CCC(Cc3ccccc3)CC2)cc1,-12.7,12.0,26.6,x,5.4,-9.7,x,x,
COCCNC(=O)CC(NS(=O)(=O)c1ccc(C)cc1)c1ccco1 (stereo not given),-2.6,-30.3,-12.6,-21.5,3.7,3.4,x,x,
